Assay results reported in the supplement of paper PMC10849652.
Targets with a hit are over-represented here; the source holds about 7,900 in all. About 0.6% of all pairs of compound and target were hits.

The targets below were run with c1cn2cc(-c3ccc4cn[nH]c4c3)nc(Nc3ccc(N4CCOCC4)cc3)c2n1 [entospletinib] (assay: log2 fold change, soluble protein after heating vs DMSO (PISA); higher = thermal stabilisation; K562 cells, 10 uM, 30 min; active = over 0.2 and 3.5 SD of the protein, either way, in both replicates (recomputed)).
In short: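 K562 cells at 2×10^6 cells/mL were treated for 30 min with 10 μM compound, and aliquots were heated for 3 min over 48°C-58°C before pooling. Extraction used PBS with 0.5% NP-40 at 4°C, and soluble protein was the supernatant after 21,000xg for 90 min, measured by TMTpro 16plex LC-MS/MS with channel sums equalised. Thermal stability values, relative to control samples and from duplicates, are log2 fold changes.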

UniProt P11117, sequence (P11117 whole entry, looked up): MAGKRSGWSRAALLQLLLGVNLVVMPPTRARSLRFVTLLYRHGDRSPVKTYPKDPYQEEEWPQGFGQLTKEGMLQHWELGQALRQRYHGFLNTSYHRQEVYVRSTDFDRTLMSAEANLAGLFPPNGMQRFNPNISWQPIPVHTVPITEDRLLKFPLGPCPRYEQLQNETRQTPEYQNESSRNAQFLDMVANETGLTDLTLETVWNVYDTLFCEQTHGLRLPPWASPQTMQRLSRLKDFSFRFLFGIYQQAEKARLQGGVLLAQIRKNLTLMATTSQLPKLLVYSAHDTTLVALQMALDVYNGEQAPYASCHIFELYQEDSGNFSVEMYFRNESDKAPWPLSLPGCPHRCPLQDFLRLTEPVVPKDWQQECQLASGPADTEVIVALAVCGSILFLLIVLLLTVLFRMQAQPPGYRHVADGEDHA
UniProt Q9NRZ7, sequence (Q9NRZ7 whole entry, looked up): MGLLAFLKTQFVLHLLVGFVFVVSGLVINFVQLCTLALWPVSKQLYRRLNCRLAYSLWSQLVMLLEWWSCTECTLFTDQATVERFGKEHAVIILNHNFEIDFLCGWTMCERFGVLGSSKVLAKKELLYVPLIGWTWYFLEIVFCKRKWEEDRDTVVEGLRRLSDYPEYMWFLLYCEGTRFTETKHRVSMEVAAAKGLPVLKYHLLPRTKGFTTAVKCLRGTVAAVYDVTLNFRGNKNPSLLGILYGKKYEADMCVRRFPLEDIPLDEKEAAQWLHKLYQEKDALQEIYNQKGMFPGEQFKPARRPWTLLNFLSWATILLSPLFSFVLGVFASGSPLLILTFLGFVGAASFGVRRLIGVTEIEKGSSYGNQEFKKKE
UniProt P56211, sequence (P56211 whole entry, looked up): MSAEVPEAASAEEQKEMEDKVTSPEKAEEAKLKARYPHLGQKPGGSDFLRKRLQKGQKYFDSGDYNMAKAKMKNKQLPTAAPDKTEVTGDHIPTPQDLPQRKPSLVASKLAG
UniProt Q8NHH9, sequence (Q8NHH9 whole entry, looked up): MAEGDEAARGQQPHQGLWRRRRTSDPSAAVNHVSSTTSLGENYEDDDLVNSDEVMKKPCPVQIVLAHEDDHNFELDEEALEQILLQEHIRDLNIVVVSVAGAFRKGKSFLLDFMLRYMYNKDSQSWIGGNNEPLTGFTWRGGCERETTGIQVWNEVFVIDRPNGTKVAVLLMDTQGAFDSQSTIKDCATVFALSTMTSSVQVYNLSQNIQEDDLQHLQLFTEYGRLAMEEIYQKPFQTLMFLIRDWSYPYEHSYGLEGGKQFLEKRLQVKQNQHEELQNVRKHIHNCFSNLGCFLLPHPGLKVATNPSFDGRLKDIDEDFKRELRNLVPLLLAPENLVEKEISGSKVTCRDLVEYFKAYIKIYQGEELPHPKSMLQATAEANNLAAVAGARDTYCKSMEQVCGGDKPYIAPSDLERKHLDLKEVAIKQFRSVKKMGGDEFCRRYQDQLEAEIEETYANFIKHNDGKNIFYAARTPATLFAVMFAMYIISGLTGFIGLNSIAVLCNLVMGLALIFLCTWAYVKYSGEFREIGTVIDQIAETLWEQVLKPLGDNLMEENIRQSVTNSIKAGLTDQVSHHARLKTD
UniProt Q07960, sequence (Q07960 whole entry, looked up): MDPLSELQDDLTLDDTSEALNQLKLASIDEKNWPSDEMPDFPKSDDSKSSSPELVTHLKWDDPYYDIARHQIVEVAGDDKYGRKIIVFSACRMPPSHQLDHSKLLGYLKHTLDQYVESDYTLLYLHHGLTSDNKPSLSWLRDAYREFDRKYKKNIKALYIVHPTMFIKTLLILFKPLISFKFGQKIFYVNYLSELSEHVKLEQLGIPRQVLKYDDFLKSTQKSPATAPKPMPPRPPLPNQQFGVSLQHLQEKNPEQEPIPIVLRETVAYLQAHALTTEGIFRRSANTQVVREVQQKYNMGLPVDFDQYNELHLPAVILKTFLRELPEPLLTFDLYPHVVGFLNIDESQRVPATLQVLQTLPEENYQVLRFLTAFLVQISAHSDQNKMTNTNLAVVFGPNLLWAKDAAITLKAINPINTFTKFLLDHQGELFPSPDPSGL
UniProt Q9BRQ8, sequence (Q9BRQ8 whole entry, looked up): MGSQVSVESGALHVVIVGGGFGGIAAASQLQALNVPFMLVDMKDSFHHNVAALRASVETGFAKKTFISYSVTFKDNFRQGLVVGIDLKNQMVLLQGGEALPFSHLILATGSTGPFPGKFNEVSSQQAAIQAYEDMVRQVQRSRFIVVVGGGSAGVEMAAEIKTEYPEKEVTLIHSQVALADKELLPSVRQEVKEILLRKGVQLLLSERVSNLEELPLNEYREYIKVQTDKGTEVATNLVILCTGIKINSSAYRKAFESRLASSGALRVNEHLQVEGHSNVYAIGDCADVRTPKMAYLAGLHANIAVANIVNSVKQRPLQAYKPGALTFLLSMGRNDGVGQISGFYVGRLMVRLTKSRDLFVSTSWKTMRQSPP
UniProt Q5T9A4, sequence (Q5T9A4 whole entry, looked up): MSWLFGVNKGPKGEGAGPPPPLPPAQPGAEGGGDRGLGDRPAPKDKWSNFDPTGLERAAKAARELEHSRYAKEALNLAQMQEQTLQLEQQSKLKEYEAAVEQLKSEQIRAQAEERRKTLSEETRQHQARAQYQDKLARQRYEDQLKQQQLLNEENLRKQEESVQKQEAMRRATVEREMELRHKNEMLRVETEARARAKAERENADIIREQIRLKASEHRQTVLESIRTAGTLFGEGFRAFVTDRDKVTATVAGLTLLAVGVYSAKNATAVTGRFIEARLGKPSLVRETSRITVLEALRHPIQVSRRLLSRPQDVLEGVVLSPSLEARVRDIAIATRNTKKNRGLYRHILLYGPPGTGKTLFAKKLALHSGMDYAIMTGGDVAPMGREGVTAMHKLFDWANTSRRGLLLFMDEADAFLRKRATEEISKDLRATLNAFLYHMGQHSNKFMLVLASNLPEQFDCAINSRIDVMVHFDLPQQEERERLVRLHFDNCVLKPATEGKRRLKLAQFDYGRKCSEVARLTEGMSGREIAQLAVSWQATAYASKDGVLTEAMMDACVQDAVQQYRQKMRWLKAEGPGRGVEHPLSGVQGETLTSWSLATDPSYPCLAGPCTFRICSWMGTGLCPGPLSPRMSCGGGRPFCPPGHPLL
UniProt Q06481, sequence (Q06481 whole entry, looked up): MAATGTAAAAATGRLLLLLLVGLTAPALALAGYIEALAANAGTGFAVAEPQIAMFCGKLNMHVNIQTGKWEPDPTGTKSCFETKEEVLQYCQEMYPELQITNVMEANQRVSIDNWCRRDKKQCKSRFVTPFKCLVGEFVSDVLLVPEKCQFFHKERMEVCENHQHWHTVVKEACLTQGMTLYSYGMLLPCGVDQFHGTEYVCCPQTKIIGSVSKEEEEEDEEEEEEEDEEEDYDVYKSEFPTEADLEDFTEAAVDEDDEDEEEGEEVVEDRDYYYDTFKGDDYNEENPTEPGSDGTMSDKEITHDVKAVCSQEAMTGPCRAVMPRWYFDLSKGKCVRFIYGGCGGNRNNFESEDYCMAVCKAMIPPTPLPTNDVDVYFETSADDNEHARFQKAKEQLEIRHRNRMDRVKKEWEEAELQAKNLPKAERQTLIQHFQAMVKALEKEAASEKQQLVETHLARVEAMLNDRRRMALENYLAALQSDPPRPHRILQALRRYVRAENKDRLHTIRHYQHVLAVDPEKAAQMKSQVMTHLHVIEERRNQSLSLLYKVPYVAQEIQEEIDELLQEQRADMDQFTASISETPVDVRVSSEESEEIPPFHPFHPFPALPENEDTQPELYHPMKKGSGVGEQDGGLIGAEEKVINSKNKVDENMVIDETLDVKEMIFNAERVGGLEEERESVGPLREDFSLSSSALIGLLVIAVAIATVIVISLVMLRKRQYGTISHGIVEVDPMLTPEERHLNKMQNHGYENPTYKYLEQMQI
UniProt Q6P6C2, sequence (Q6P6C2 whole entry, looked up): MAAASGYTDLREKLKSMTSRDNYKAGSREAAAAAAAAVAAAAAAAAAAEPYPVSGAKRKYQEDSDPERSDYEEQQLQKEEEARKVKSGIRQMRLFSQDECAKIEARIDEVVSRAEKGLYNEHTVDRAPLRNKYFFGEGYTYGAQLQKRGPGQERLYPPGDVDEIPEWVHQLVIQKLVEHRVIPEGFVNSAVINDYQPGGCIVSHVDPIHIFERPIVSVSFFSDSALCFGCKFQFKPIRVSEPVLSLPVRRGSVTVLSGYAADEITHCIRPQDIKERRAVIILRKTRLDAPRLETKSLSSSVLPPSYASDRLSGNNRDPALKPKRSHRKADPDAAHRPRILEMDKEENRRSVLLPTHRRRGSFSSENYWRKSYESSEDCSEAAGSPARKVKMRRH
UniProt Q9UJX6, sequence (Q9UJX6 whole entry, looked up): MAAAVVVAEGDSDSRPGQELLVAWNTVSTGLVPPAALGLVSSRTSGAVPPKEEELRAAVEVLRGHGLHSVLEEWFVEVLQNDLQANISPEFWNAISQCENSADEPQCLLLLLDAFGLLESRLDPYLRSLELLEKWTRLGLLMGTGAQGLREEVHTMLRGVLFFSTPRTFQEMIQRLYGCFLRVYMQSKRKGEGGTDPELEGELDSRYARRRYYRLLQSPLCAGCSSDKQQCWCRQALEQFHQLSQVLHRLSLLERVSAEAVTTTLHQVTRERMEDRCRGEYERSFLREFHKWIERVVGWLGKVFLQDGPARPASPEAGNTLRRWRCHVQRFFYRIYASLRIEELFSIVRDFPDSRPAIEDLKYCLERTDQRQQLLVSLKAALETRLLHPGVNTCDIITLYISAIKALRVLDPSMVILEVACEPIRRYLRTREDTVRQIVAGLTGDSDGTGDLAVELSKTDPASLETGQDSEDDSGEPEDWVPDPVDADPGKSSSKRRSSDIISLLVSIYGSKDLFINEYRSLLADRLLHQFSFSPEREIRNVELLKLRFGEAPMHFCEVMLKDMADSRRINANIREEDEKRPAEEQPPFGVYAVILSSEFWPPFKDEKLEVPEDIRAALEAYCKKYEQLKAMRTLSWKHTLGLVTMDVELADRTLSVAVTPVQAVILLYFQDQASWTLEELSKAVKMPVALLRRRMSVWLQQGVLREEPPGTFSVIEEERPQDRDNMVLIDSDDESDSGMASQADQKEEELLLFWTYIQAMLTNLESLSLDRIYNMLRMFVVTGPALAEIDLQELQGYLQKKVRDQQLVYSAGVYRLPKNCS

Question: For ATAD3B (UniProt Q5T9A4), which log2 fold change is on record?
Answer: 0.058 (inactive)

Question: BAIAP2 (UniProt Q9UQB8) was tested. Which log2 fold change did it give?
Answer: -0.012 (inactive)

Question: For AIFM2 (UniProt Q9BRQ8), which log2 fold change is on record?
Answer: 0.01 (inactive)

Question: For BID isoform 2 (UniProt P55957), which log2 fold change is on record?
Answer: 0.025 (inactive)

Question: ALKBH5 (UniProt Q6P6C2) was tested. Which log2 fold change did it give?
Answer: -0.03 (inactive)

Question: For ACSL3 (UniProt O95573), which log2 fold change is on record?
Answer: -0.06 (inactive)

Question: How did the log2 fold change turn out when AGPAT3 isoform 3 (UniProt Q9NRZ7) was run?
Answer: -0.017 (inactive)

Question: How did the log2 fold change turn out when APLP2 (UniProt Q06481) was run?
Answer: -0.009 (inactive)

Question: Which log2 fold change does the source give for AGAP3 isoform 4 (UniProt Q96P47) here?
Answer: 0.036 (inactive)

Question: Which log2 fold change does the source give for BOP1 (UniProt Q14137) here?
Answer: -0.063 (inactive)

Question: With ATP6V1F isoform 2 (UniProt Q16864) as the target, how does the log2 fold change read?
Answer: 0.027 (inactive)

Question: ATL2 (UniProt Q8NHH9) was tested. Which log2 fold change did it give?
Answer: 0.016 (inactive)

Question: Which log2 fold change does the source give for BYSL (UniProt Q13895) here?
Answer: -0.065 (inactive)

Question: ANAPC2 (UniProt Q9UJX6) was tested. Which log2 fold change did it give?
Answer: -0.001 (inactive)

Question: Which log2 fold change does the source give for ACBD6 (UniProt Q9BR61) here?
Answer: 0.035 (inactive)

Question: ARHGAP1 (UniProt Q07960) was tested. Which log2 fold change did it give?
Answer: 0.011 (inactive)

Question: How did the log2 fold change turn out when ARPP19 (UniProt P56211) was run?
Answer: -0.06 (inactive)

Question: For AP2S1 (UniProt P53680), which log2 fold change is on record?
Answer: 0.028 (inactive)

Question: How did the log2 fold change turn out when ARMC10 (UniProt Q8N2F6) was run?
Answer: -0.001 (inactive)

Question: ABITRAM (UniProt Q9NX38) was tested. Which log2 fold change did it give?
Answer: -0.052 (inactive)

Question: With ACP2 (UniProt P11117) as the target, how does the log2 fold change read?
Answer: -0.004 (inactive)

Question: Which log2 fold change does the source give for BAP1 (UniProt Q92560) here?
Answer: -0.062 (inactive)

Question: Which log2 fold change does the source give for BECN1 (UniProt Q14457) here?
Answer: 0.011 (inactive)
